The values that follow come from PubChem BioAssay (EPA / NIEHS).

The structures appear in SMILES notation. Records with an inconclusive call do not appear. Activity calls are given as the source filed them. How the source made its calls: active means hit-call score of the fitted dose curve at least 0.9, where 1 is the maximum; inconclusive means response in the unintended direction; inactive means score below 0.9.

For this assay, the target named is Oxysterols receptor LXR-beta (Homo sapiens) (UniProt P55055). In words: ATG_LXRb_TRANS: Attagene TRANS-FACTORIAL HepG2 Assay for human Liver X Receptor beta (LXRb) (AID 2282981). The following applies: HepG2 Attagene TRANS GAL4-LXRb reporter, mRNA. On the procedure: ATG_TRANS is a cell-based, multiplexed-readout assay that uses HepG2, a human liver cell line, with measurements taken at 24 hours after chemical dosing in a 24-well plate.ATG_LXRb_TRANS is one of 30 assay component(s) measured or calculated from the ATG_TRANS assay. It is designed to make measurements of mRNA induction, a form of inducible reporter, as detected with fluorescence intensity signals by Reverse transcription polymerase chain reaction (RT-PCR) and Capillary electrophoresis technology.Data from the assay component ATG_LXRb_TRANS was analyzed into 1 assay endpoint. This assay endpoint, ATG_LXRb_TRANS, was analyzed in the positive analysis fitting direction relative to DMSO as the negative control and baseline of activity. Using a type of inducible reporter, measures of mRNA for gain-of-signal activity can be used to understand the reporter gene at the transcription factor-level as they relate to the gene NR1H2. Furthermore, this assay endpoint can be referred to as a primary readout, because this assay has produced multiple assay endpoints where this one serves a reporter gene function. To generalize the intended target to other relatable targets, this assay endpoint is annotated to the nuclear receptor intended target family, where the subfamily is non-steroidal.
Sequence of Oxysterols receptor LXR-beta (Homo sapiens) (P55055 whole entry, looked up, the tested form may be a part): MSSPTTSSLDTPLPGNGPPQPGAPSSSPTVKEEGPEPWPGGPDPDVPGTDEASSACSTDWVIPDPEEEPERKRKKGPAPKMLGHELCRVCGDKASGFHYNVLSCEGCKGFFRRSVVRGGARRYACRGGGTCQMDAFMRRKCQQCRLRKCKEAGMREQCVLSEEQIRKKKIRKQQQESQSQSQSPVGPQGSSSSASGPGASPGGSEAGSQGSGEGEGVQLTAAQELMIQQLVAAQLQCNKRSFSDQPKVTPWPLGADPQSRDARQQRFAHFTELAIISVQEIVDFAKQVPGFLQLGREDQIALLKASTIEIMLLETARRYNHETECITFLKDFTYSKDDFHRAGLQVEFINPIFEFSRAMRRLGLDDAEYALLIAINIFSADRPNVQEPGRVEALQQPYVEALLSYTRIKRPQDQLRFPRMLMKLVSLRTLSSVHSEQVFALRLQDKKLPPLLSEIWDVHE
Human liver HepG2 cells are transiently transfected with multiple reporter transcription units (MRTUs) in 6-well plates using FuGene 6 reagent (Roche; 3 ml FuGene/1 mg DNA). The MRTU constructs are regulated by a cis-regulating element (promoter). […] A major difference between the CIS and TRANS system is that in CIS activities of endogenous TFs are measured, whereas the TRANS assay evaluates changes in activities of exogenous, chimeric NR-Gal4 proteins. […] At the end of 24 hour incubation, total RNA was isolated using TriZol reagent (Invitrogen). The isolated RNA is then reverse-transcribed using oligo(dT) primer and Mo-MLV reverse transcriptase (Invitrogen) with DNAse I (Ambion) treatment for 30 min. The one-tenth of the produced cDNA was amplified by PCR using Taq DNA polymerase (Invitrogen) and two reporter sequence-specific primers. The PCR products were fluorescently labeled by primer extension with 6-arboxyfluorescein (6-FAM) 5'-labeled reporter sequence-specific primer (2 min at 95 C, 20 s at 68 C and 10 min at 72 C) and these products were digested with 5U of HpaI (New England Biolabs) for 2h at 37 C. The fragments were purified using Qiaquick PCR columns (Qiagen), analyzed on an ABI 3130xL genetic analyzer (Applied Biosystems) with peak positions identified by using a set of X-rhodamine (ROX)-labeled MapMarker1000 molecular weight standards (BioVentures). The raw capillary electrophoresis data was processed using Attagraph software (Attagene).
`Oc1c(Cl)cc(Cl)c(Cl)c1Cc1c(O)c(Cl)cc(Cl)c1Cl`: the outcome was inactive. As for `c1ccc(CN(Cc2ccccc2)Cc2ccccc2)cc1`, the compound was classed as inactive.

As for `CCCCCCCCCCCC(=O)OC[C@@H](O)[C@H]1OC[C@H](O)[C@H]1O`, the compound was called inactive.

Turning to `Nc1c(S(=O)(=O)O)cc(Br)c2c1C(=O)c1ccccc1C2=O`, the result was inactive.

For `C=CC(=O)OCCCC`, the outcome was inactive. For `Nc1ccn([C@H]2CS[C@@H](CO)O2)c(=O)n1`, the result was inactive. With `CCCC(=O)C(CC)Sc1ccoc1C` (stereo not given) the entry was “inactive”; with `CCOC(=O)CCc1ccccc1`, “inactive”. On to `CC(C)NCC(O)COc1ccc(CC(N)=O)cc1` (stereo not given), for which the outcome was inactive. With `C=Cc1ccc(C)cc1` the entry was “inactive”; with `O=C(O)CCCCCCCCC(=O)O`, “inactive”; with `CC(C)CC(C)CC(O)CC(C)C` (stereo not given), “inactive”. With `CCC(C)=O` the entry was “inactive”; with `CC(C=O)Cc1ccc(C(C)(C)C)cc1` (stereo not given), “inactive”. The value for `CC(=O)c1ccccn1` was “inactive”; that for `C1CCCCC1` was “inactive”. `CC(Oc1cc(Cl)ccc1Cl)C(=O)O` (stereo not given): the compound was called inactive. The value for `O=C1OC2(c3ccccc31)c1ccc(O)c(Br)c1Oc1c2ccc(O)c1Br` was “inactive”; that for `OCCOCCN1CCN(C2=Nc3ccccc3Sc3ccccc32)CC1` was “inactive”; that for `OCc1cccc(Oc2ccccc2)c1` was “inactive”. The value for `COC(=O)c1ccc(OC)cc1` was “inactive”; that for `Cc1[nH]c(=O)c(C#N)cc1-c1ccncc1` was “inactive”. Take `CN(C)c1cccc(O)c1`: the outcome was inactive. With `Cc1ncc[nH]1` the entry was “inactive”; with `C[Si](C)(C)O[Si](C)(C)C`, “inactive”.

Take `CSc1c(Cl)c(Cl)c(Cl)c(Cl)c1Cl`: the outcome was inactive. On to `C=CCCCCCCCCCC`, for which the compound was classed as inactive. With `C[C@H]1O[C@@H](O[C@H]2[C@@H](O)C[C@H](O[C@H]3[C@@H](O)C[C@H](O[C@H]4CC[C@@]5(C)[C@H](CC[C@@H]6[C@@H]5C[C@@H](O)[C@]5(C)[C@@H](C7=CC(=O)OC7)CC[C@]65O)C4)O[C@@H]3C)O[C@@H]2C)C[C@H](O)[C@@H]1O` the entry was “inactive”. The value for `O=C(CC(=O)c1ccccc1)c1ccccc1` was “inactive”; that for `CCC(=O)OCCOc1ccccc1` was “inactive”. With `Nc1ccc(NCCO)c([N+](=O)[O-])c1` the entry was “inactive”; with `CC(=O)CC(=O)Nc1ccccc1`, “inactive”; with `O=C1c2ccccc2C(=O)c2c(O)ccc(O)c21`, “inactive”.

Turning to `COc1ccccc1[N+](=O)[O-]`, the compound was classed as inactive. For the compound `CC(=O)O[C@@H]1C[C@@H]2CC[C@@]1(C)C2(C)C`, the outcome was inactive. On to `CN(C)CCOc1ccc(/C(=C(/CCCl)c2ccccc2)c2ccccc2)cc1`, for which the outcome was inactive. The value for `C#CC(C)N(C)C(=O)Nc1ccc(Cl)cc1` (stereo not given) was “inactive”; that for `CCCCCCCCCCCCN1CCCCCC1=O` was “inactive”; that for `NC(=S)NNC(N)=S` was “inactive”.

As to `Cc1cc(=O)oc2cc(N(C)C)ccc12`, the result was inactive.
